Shown are actives, neighbours in structure and some others; about 1.3% of the full set was active somewhere.
MazEF act: activators of E. coli MazEF toxin-antitoxin RNase, primary screen, biochemical, fluorescence, uHTS. 0.32% of 350,000 active. Endoribonuclease toxin MazF (Escherichia coli (strain K12)), P0AE70. activation, % at 20 µM. FAM/BHQ RNA-DNA oligo cleavage fluorescence, 5 h; in the data active means activation above about 50%
Target sequence (P0AE70 whole entry, looked up): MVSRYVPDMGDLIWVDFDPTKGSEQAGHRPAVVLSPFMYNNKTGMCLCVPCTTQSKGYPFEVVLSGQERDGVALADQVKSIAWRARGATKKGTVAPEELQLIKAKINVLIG
RN4220 kill: growth inhibition of S. aureus RN4220, primary screen, OD600; 16 h; inhibition, % (no concentration beside the values); 0.33% of 330,000 active; AID 1259311, 2017; in the data active means inhibition above about 85%;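 further: plate controls were untreated cells for no effect and reference antibiotic for full effect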
Mtb bLac sens: beta-lactam sensitization of Mtb H37Rv, H37Rv. M. tuberculosis H37Rv growth with meropenem, percent inhibition. inhibition, % at 25 µM. 0.27% of 330,000 active. AID 434955, 2010; call rule not given here;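 further: growth measured after seven days incubation then overnight dye step; 0% = bacteria only wells and 100% = bacteria with antibiotic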
ugtP null kill: growth inhibition of ugtP-null S. aureus, primary screen, RN4220 ugtP deletion, OD600 | 16 h | growth inhibition, % (no concentration beside the values) | 0.54% of 330,000 active; in the data active means growth inhibition above about 68%;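 further: plate controls were untreated wells for no effect and antibiotic for full effect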
3CLpro inhibitor: SARS-CoV 3CLpro protease inhibitors, primary screen, biochemical, quenched FRET | Replicase polyprotein 1ab (Severe acute respiratory syndrome coronavirus), P0C6X7 | recombinant SARS-CoV 3CLpro, quenched FRET peptide cleavage | inhibition, % at 6 µM | 0.14% of 290,000 active | AID 1706, 2009; in the data active means inhibition above about 12%
CCHF vOTU inh: CCHFV vOTU protease inhibitors, primary screen, biochemical, Pep-AMC substrate, fluorescence; 0.55% of 370,000 active; AID 651958, 2012; inhibition, % at 11.5 µM; Crimean-Congo hemorrhagic fever virus L polyprotein viral ovarian tumor (vOTU) protease …; in the data active means inhibition above about 30%; further: 0% = vehicle wells with enzyme and 100% = no enzyme wells
The depositor's hits bear a star.

How did CCC(=O)N(C)CCc1cc2c(c(OC)c1C=NNS(=O)(=O)c1ccc(C)cc1)OCO2 do in these assays?
RN4220 kill: 5; ugtP null kill: 12

What do the screens show for `N#CC(=C1N=c2ccccc2=N1)c1c(O)[nH]c2ccccc12`?
3CLpro inhibitor: -1

Results for Cc1nc2cc(C(=O)NCc3ccc4c(c3)OCO4)ccc2n1-c1ccc(Br)cc1 ?
MazEF act: -9; RN4220 kill: -16; Mtb bLac sens: 82; ugtP null kill: 96*; 3CLpro inhibitor: 3; CCHF vOTU inh: -3

Results for COc1cc2cc(/C=C/C(=O)c3ccco3)c(Cl)nc2cc1OC ?
MazEF act: 267*; RN4220 kill: 11; Mtb bLac sens: 96; ugtP null kill: 5; 3CLpro inhibitor: 5; CCHF vOTU inh: 13

How did CCOC(=O)c1cnc(-c2ccccc2)nc1Oc1ccccc1 do in these assays?
MazEF act: -2; RN4220 kill: -6; Mtb bLac sens: 82; ugtP null kill: 86*; 3CLpro inhibitor: 3; CCHF vOTU inh: 5

How did COc1ccc(C=Nn2cnnc2)cc1Br do in these assays?
RN4220 kill: 1; ugtP null kill: 7

How did Cc1ccc(-n2nnnc2C(Cl)c2nnnn2-c2ccc(C)cc2)cc1 do in these assays?
MazEF act: 1; RN4220 kill: 97*; ugtP null kill: 99*; 3CLpro inhibitor: -3; CCHF vOTU inh: 0

How did CCCCCCCCC[n+]1cccc2c3ccccc3ccc21 do in these assays?
MazEF act: 21; RN4220 kill: 100*; Mtb bLac sens: 91; ugtP null kill: 100*; 3CLpro inhibitor: 1

How did FCCCOc1ccc(C=NOCc2ccc(Cl)cc2)cc1 do in these assays?
RN4220 kill: -3; ugtP null kill: 85*

What do the screens show for `CC(OC(=O)c1cc(O)c2ccccc2c1O)C(=O)Nc1ccc(C(N)=O)cc1` (configuration not stated)?
MazEF act: -1; RN4220 kill: 0; Mtb bLac sens: -3; ugtP null kill: 5; CCHF vOTU inh: 86*

How did CC1=C(C(=O)O)N2C(=O)C(NC(=O)c3ccn(C)n3)C2SC1 (configuration not stated) do in these assays?
MazEF act: 4; RN4220 kill: 4; Mtb bLac sens: -4; ugtP null kill: 3; 3CLpro inhibitor: 4; CCHF vOTU inh: -1

How did NC1=NC[C@@H](Cc2ccc(O)cc2)N1CCc1cccc(F)c1 do in these assays?
MazEF act: 7; Mtb bLac sens: -2; CCHF vOTU inh: 4

Results for CC(NC(=O)c1ccccc1)C(=O)NN=Cc1cccc([N+](=O)[O-])c1 (configuration not stated) ?
RN4220 kill: 5; ugtP null kill: -4

How did Cc1ccccc1C(=O)Oc1cc(N)n(S(C)(=O)=O)n1 do in these assays?
MazEF act: 11; RN4220 kill: 9; Mtb bLac sens: -4; ugtP null kill: 18; 3CLpro inhibitor: 0; CCHF vOTU inh: -13

Results for CCCCCCCCCCCCCCCC[n+]1ccc(C(N)=O)cc1 ?
MazEF act: -14; RN4220 kill: 100*; Mtb bLac sens: 72; ugtP null kill: 100*; 3CLpro inhibitor: 4; CCHF vOTU inh: 29

What do the screens show for `CC1CCN(c2nc(-c3ccccc3)cc(C(F)(F)F)n2)CC1`?
MazEF act: -9; RN4220 kill: 0; Mtb bLac sens: -6; ugtP null kill: 88*; 3CLpro inhibitor: -2; CCHF vOTU inh: 2

How did Cc1ccc(C=NNC(=O)C[n+]2ccccc2)s1 do in these assays?
RN4220 kill: 3; ugtP null kill: 7

Results for CC(C)CC(CN(N=O)C(Cc1ccccc1)CN(C)N=O)N(CCc1ccccc1)N=O (configuration not stated) ?
RN4220 kill: 2; ugtP null kill: -23

What do the screens show for `CCOc1ccc(OCc2cccc(C(=O)NN=Cc3cccnc3)c2)cc1`?
RN4220 kill: 6; ugtP null kill: 14

What do the screens show for `CCCOc1cc2c(C#N)c(N3CCCC3)nc(N)c2c(N)n1`?
MazEF act: 63*; RN4220 kill: 8; Mtb bLac sens: -4; ugtP null kill: 2; CCHF vOTU inh: -1

What do the screens show for `CCC(C)C(C)=NNC(=O)c1cn(-c2ccccc2)nc1-c1ccccc1` (configuration not stated)?
RN4220 kill: 2; ugtP null kill: 3

How did CCOC(=O)c1oc2c(c1C)C(=O)CCC2 do in these assays?
MazEF act: 5; RN4220 kill: 3; Mtb bLac sens: 5; ugtP null kill: -1; 3CLpro inhibitor: 1; CCHF vOTU inh: -1

What do the screens show for `COC(=O)c1ccc(C=NNC(=O)C(=O)NCC2CCCO2)cc1` (configuration not stated)?
RN4220 kill: 4; ugtP null kill: 5

How did N#Cc1c(N)nc(N2CCCC2)c(C#N)c1-c1ccc(Cl)cc1 do in these assays?
MazEF act: 66*; RN4220 kill: 1; Mtb bLac sens: -32; ugtP null kill: -4; 3CLpro inhibitor: 0; CCHF vOTU inh: 2

How did O=C(NNC(=O)c1ccc([N+](=O)[O-])o1)c1ccccc1 do in these assays?
MazEF act: 5; RN4220 kill: 13; Mtb bLac sens: 100; ugtP null kill: 99*; 3CLpro inhibitor: 2; CCHF vOTU inh: 9

How did CCOC(=O)c1c(CSC(=N)N)n(-c2ccc(Br)cc2)c2cc(Br)c(OC(C)=O)cc12 do in these assays?
MazEF act: 15; RN4220 kill: 0; ugtP null kill: -8; 3CLpro inhibitor: -5; CCHF vOTU inh: -3

What do the screens show for `O=C(NC(=NO)c1ccccc1)Nc1ccc(Cl)cc1`?
RN4220 kill: -4; ugtP null kill: -17

Results for CCc1ccc(C2NC(=S)NC3=C2C(=O)N(c2ccccc2OC)C(c2ccc(CC)cc2)N3)cc1 (configuration not stated) ?
MazEF act: -8; RN4220 kill: -2; Mtb bLac sens: 7; ugtP null kill: -31; 3CLpro inhibitor: 1; CCHF vOTU inh: -8

Results for O=c1c2ccc(Cl)cc2nc(-c2cccc(C(F)(F)F)c2)n1O ?
MazEF act: 2; RN4220 kill: 96*; Mtb bLac sens: 99; ugtP null kill: 100*; 3CLpro inhibitor: 7; CCHF vOTU inh: 11

What do the screens show for `N#C/C(=C\C1=C(N2CCOCC2)C(=C/c2cccc([N+](=O)[O-])c2)/CC1)C(=O)Nc1ccccc1F`?
MazEF act: active; RN4220 kill: -3; Mtb bLac sens: 49; ugtP null kill: -21; 3CLpro inhibitor: 1; CCHF vOTU inh: 5

Results for CC1CC[C@]2(C(=O)O)CC[C@]3(C)C(=CCC4[C@@]5(C)CCC(O)C(C)(C)C5CC[C@]43C)C2C1C (some centres not stated) ?
RN4220 kill: 100*; ugtP null kill: 100*

What do the screens show for `COc1ccc(/C=C2/SC(=S)N(NS(=O)(=O)c3ccc(C)cc3)C2=O)cc1`?
MazEF act: 0; RN4220 kill: 64; Mtb bLac sens: 9; ugtP null kill: 82*; 3CLpro inhibitor: 4; CCHF vOTU inh: 16

Screening results deposited in PubChem BioAssay by several laboratories.
